In the supplement of paper PMC4466140:

Key:
Assay in all cases: SPOT peptide array binding signal intensity (averaged, normalized) (arbitrary units (background-subtracted, floor 0; scale differs between SH3 domains)); higher = stronger binding of the SH3 domain to the peptide
AgAbp1 = target: AgAbp1
Summary of the method: (§1)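 Binding signal is given in arbitrary units that differ between domains and is the normalized, background-subtracted spot intensity averaged across replicates. Each GST-SH3 fusion from one of four yeast species was made in E. coli BL21(DE3), purified on glutathione Sepharose and incubated at 10 μg/ml overnight at 4°C on cellulose-bound synthetic 15-mer peptides in which cysteines were replaced by serines. Detection used anti-GST antibody, an HRP anti-mouse secondary and luminol, followed by imaging and Genespotter quantification.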

AgBbc1 = target: AgBbc1
Summary of the method: as §1

AgBem1-D1 = target: AgBem1-D1
Summary of the method: as §1

AgBzz1-D1 = target: AgBzz1-D1
Summary of the method: as §1

AgBzz1-D2 = target: AgBzz1-D2
Summary of the method: as §1

AgCyk3 = target: AgCyk3
Summary of the method: as §1

AgFus1 = target: AgFus1
Summary of the method: as §1

AgHof1 = target: AgHof1
Summary of the method: as §1

AgHse1 = target: AgHse1
Summary of the method: as §1

AgLsb1 = target: AgLsb1
Summary of the method: as §1

AgLsb4 = target: AgLsb4
Summary of the method: as §1

AgMyo5 = target: AgMyo5
Summary of the method: as §1

AgNbp2 = target: AgNbp2
Summary of the method: as §1

AgRvs167 = target: AgRvs167
Summary of the method: as §1

AgSho1 = target: AgSho1
Summary of the method: as §1

AgSla1-D1-D2 = target: AgSla1-D1-D2
Summary of the method: as §1

AgSla1-D3 = target: AgSla1-D3
Summary of the method: as §1

CaAbp1-D1 = target: CaAbp1-D1
Summary of the method: as §1

CaAbp1-D2 = target: CaAbp1-D2
Summary of the method: as §1

CaBbc1 = target: CaBbc1
Summary of the method: as §1

CaBem1-D1 = target: CaBem1-D1
Summary of the method: as §1

CaBzz1-D1 = target: CaBzz1-D1
Summary of the method: as §1

CaBzz1-D2 = target: CaBzz1-D2
Summary of the method: as §1

CaCyk3 = target: CaCyk3
Summary of the method: as §1

CaFus1 = target: CaFus1
Summary of the method: as §1

CaHof1 = target: CaHof1
Summary of the method: as §1

CaHse1 = target: CaHse1
Summary of the method: as §1

CaLsb1 = target: CaLsb1
Summary of the method: as §1

CaLsb4 = target: CaLsb4
Summary of the method: as §1

CaMyo5 = target: CaMyo5
Summary of the method: as §1

CaNbp2 = target: CaNbp2
Summary of the method: as §1

CaRvs167 = target: CaRvs167
Summary of the method: as §1

CaRvs167-3 = target: CaRvs167-3
Summary of the method: as §1

CaSho1 = target: CaSho1
Summary of the method: as §1

CaSla1-D1-D2 = target: CaSla1-D1-D2
Summary of the method: as §1

CaSla1-D3 = target: CaSla1-D3
Summary of the method: as §1

ScAbp1 = target: ScAbp1
Summary of the method: as §1

ScBbc1 = target: ScBbc1
Summary of the method: as §1

ScBem1-D1 = target: ScBem1-D1
Summary of the method: as §1

ScBzz1-D1 = target: ScBzz1-D1
Summary of the method: as §1

ScBzz1-D2 = target: ScBzz1-D2
Summary of the method: as §1

ScCyk3 = target: ScCyk3
Summary of the method: as §1

ScFus1 = target: ScFus1
Summary of the method: as §1

ScHof1 = target: ScHof1
Summary of the method: as §1

ScHse1 = target: ScHse1
Summary of the method: as §1

ScLsb1 = target: ScLsb1
Summary of the method: as §1

ScLsb2 = target: ScLsb2
Summary of the method: as §1

ScLsb3 = target: ScLsb3
Summary of the method: as §1

ScLsb4 = target: ScLsb4
Summary of the method: as §1

ScMyo3 = target: ScMyo3
Summary of the method: as §1

ScMyo5 = target: ScMyo5
Summary of the method: as §1

ScNbp2 = target: ScNbp2
Summary of the method: as §1

ScPex13 = target: ScPex13
Summary of the method: as §1

ScRvs167 = target: ScRvs167
Summary of the method: as §1

ScSho1 = target: ScSho1
Summary of the method: as §1

ScSla1-D1-D2 = target: ScSla1-D1-D2
Summary of the method: as §1

ScSla1-D3 = target: ScSla1-D3
Summary of the method: as §1

SpAbp1-D1 = target: SpAbp1-D1
Summary of the method: as §1

SpBbc1 = target: SpBbc1
Summary of the method: as §1

SpBzz1-D1 = target: SpBzz1-D1
Summary of the method: as §1

SpBzz1-D2 = target: SpBzz1-D2
Summary of the method: as §1

SpCyk3 = target: SpCyk3
Summary of the method: as §1

SpHof1 = target: SpHof1
Summary of the method: as §1

SpHof1-2 = target: SpHof1-2
Summary of the method: as §1

SpHof1-3 = target: SpHof1-3
Summary of the method: as §1

SpHse1 = target: SpHse1
Summary of the method: as §1

SpLsb1 = target: SpLsb1
Summary of the method: as §1

SpLsb4 = target: SpLsb4
Summary of the method: as §1

SpMyo1 = target: SpMyo1
Summary of the method: as §1

SpNbp2 = target: SpNbp2
Summary of the method: as §1

SpPex13 = target: SpPex13
Summary of the method: as §1

SpRvs167 = target: SpRvs167
Summary of the method: as §1

SpSla1-D1-D2 = target: SpSla1-D1-D2
Summary of the method: as §1

SpSla1-D3 = target: SpSla1-D3
Summary of the method: as §1

Binder: LLLLFVPDSPYDPAI
- SPOT peptide array binding signal intensity (AgAbp1): 1
- SPOT peptide array binding signal intensity (AgBbc1): 0.75
- SPOT peptide array binding signal intensity (AgBem1-D1): 27
- SPOT peptide array binding signal intensity (AgBzz1-D1): 17.5
- SPOT peptide array binding signal intensity (AgBzz1-D2): 20.5
- SPOT peptide array binding signal intensity (AgCyk3): 3
- SPOT peptide array binding signal intensity (AgFus1): 2370
- SPOT peptide array binding signal intensity (AgHof1): 2.25
- SPOT peptide array binding signal intensity (AgHse1): 277
- SPOT peptide array binding signal intensity (AgLsb1): ≤ 0
- SPOT peptide array binding signal intensity (AgLsb4): 636
- SPOT peptide array binding signal intensity (AgMyo5): 1
- SPOT peptide array binding signal intensity (AgNbp2): 63
- SPOT peptide array binding signal intensity (AgRvs167): 1.67
- SPOT peptide array binding signal intensity (AgSho1): 212
- SPOT peptide array binding signal intensity (AgSla1-D1-D2): ≤ 0
- SPOT peptide array binding signal intensity (AgSla1-D3): 0.5
- SPOT peptide array binding signal intensity (CaAbp1-D1): 11
- SPOT peptide array binding signal intensity (CaAbp1-D2): 1
- SPOT peptide array binding signal intensity (CaBbc1): ≤ 0
- SPOT peptide array binding signal intensity (CaBem1-D1): ≤ 0
- SPOT peptide array binding signal intensity (CaBzz1-D1): 43.5
- SPOT peptide array binding signal intensity (CaBzz1-D2): 19.5
- SPOT peptide array binding signal intensity (CaCyk3): 1
- SPOT peptide array binding signal intensity (CaFus1): 5080
- SPOT peptide array binding signal intensity (CaHof1): 66.8
- SPOT peptide array binding signal intensity (CaHse1): 92
- SPOT peptide array binding signal intensity (CaLsb1): 1.5
- SPOT peptide array binding signal intensity (CaLsb4): ≤ 0
- SPOT peptide array binding signal intensity (CaMyo5): 6.25

Binder: APKREAPKPPANTSP
- SPOT peptide array binding signal intensity (AgAbp1): 1
- SPOT peptide array binding signal intensity (AgBbc1): 112
- SPOT peptide array binding signal intensity (AgBem1-D1): 34
- SPOT peptide array binding signal intensity (AgBzz1-D1): 178
- SPOT peptide array binding signal intensity (AgBzz1-D2): 2.5
- SPOT peptide array binding signal intensity (AgCyk3): ≤ 0
- SPOT peptide array binding signal intensity (AgFus1): ≤ 0
- SPOT peptide array binding signal intensity (AgHof1): 6
- SPOT peptide array binding signal intensity (AgHse1): ≤ 0
- SPOT peptide array binding signal intensity (AgLsb1): 4.5
- SPOT peptide array binding signal intensity (AgLsb4): ≤ 0
- SPOT peptide array binding signal intensity (AgMyo5): 265
- SPOT peptide array binding signal intensity (AgNbp2): 382
- SPOT peptide array binding signal intensity (AgRvs167): ≤ 0
- SPOT peptide array binding signal intensity (AgSho1): ≤ 0
- SPOT peptide array binding signal intensity (AgSla1-D1-D2): ≤ 0
- SPOT peptide array binding signal intensity (AgSla1-D3): 8
- SPOT peptide array binding signal intensity (CaAbp1-D1): 6
- SPOT peptide array binding signal intensity (CaAbp1-D2): 11
- SPOT peptide array binding signal intensity (CaBbc1): 251
- SPOT peptide array binding signal intensity (CaBem1-D1): 14
- SPOT peptide array binding signal intensity (CaBzz1-D1): 2040
- SPOT peptide array binding signal intensity (CaBzz1-D2): 2090
- SPOT peptide array binding signal intensity (CaCyk3): ≤ 0
- SPOT peptide array binding signal intensity (CaFus1): 18
- SPOT peptide array binding signal intensity (CaHof1): ≤ 0
- SPOT peptide array binding signal intensity (CaHse1): 1.5
- SPOT peptide array binding signal intensity (CaLsb1): ≤ 0
- SPOT peptide array binding signal intensity (CaLsb4): ≤ 0
- SPOT peptide array binding signal intensity (CaMyo5): 1.75
- SPOT peptide array binding signal intensity (CaNbp2): 1520
- SPOT peptide array binding signal intensity (CaRvs167): 0.5
- SPOT peptide array binding signal intensity (CaRvs167-3): 2
- SPOT peptide array binding signal intensity (CaSho1): ≤ 0
- SPOT peptide array binding signal intensity (CaSla1-D1-D2): 106
- SPOT peptide array binding signal intensity (CaSla1-D3): 0.25
- SPOT peptide array binding signal intensity (ScAbp1): ≤ 0
- SPOT peptide array binding signal intensity (ScBbc1): 156
- SPOT peptide array binding signal intensity (ScBem1-D1): 4.5
- SPOT peptide array binding signal intensity (ScBzz1-D1): 348
- SPOT peptide array binding signal intensity (ScBzz1-D2): 5
- SPOT peptide array binding signal intensity (ScCyk3): ≤ 0
- SPOT peptide array binding signal intensity (ScFus1): ≤ 0
- SPOT peptide array binding signal intensity (ScHof1): ≤ 0
- SPOT peptide array binding signal intensity (ScHse1): ≤ 0
- SPOT peptide array binding signal intensity (ScLsb1): ≤ 0
- SPOT peptide array binding signal intensity (ScLsb2): ≤ 0
- SPOT peptide array binding signal intensity (ScLsb3): 4.5
- SPOT peptide array binding signal intensity (ScLsb4): ≤ 0
- SPOT peptide array binding signal intensity (ScMyo3): 616
- SPOT peptide array binding signal intensity (ScMyo5): 414
- SPOT peptide array binding signal intensity (ScNbp2): 1140
- SPOT peptide array binding signal intensity (ScPex13): 47.8
- SPOT peptide array binding signal intensity (ScRvs167): 1
- SPOT peptide array binding signal intensity (ScSho1): ≤ 0
- SPOT peptide array binding signal intensity (ScSla1-D1-D2): 738
- SPOT peptide array binding signal intensity (ScSla1-D3): 16.2
- SPOT peptide array binding signal intensity (SpAbp1-D1): 15
- SPOT peptide array binding signal intensity (SpBbc1): 1
- SPOT peptide array binding signal intensity (SpBzz1-D1): 86
- SPOT peptide array binding signal intensity (SpBzz1-D2): 0.25
- SPOT peptide array binding signal intensity (SpCyk3): ≤ 0
- SPOT peptide array binding signal intensity (SpHof1): ≤ 0
- SPOT peptide array binding signal intensity (SpHof1-2): ≤ 0
- SPOT peptide array binding signal intensity (SpHof1-3): 6.25
- SPOT peptide array binding signal intensity (SpHse1): 3.5
- SPOT peptide array binding signal intensity (SpLsb1): ≤ 0
- SPOT peptide array binding signal intensity (SpLsb4): ≤ 0
- SPOT peptide array binding signal intensity (SpMyo1): 1270
- SPOT peptide array binding signal intensity (SpNbp2): 1
- SPOT peptide array binding signal intensity (SpPex13): ≤ 0
- SPOT peptide array binding signal intensity (SpRvs167): 2.67
- SPOT peptide array binding signal intensity (SpSla1-D1-D2): ≤ 0
- SPOT peptide array binding signal intensity (SpSla1-D3): 0.5
